# Source: the supplement of paper PMC8728848
# This excerpt belongs to a sample that is enriched for the strongest signals.
# Legend:
# Assay in all cases: glycan array binding signal (z-score within array); higher = stronger binding
# Details in all cases: glycan notation: IUPAC condensed, linker removed
# [1] = molecular target: Fuc(a1-2)Gal(b1-3)GalNAc(b1-4)[Neu5Ac(a2-3)]Gal(b1-4)Glc
# Summary of the method: (§1)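 Columns mapping to the same glycan were averaged after glycan names were converted to IUPAC-condensed notation. The data come from 3228 arrays in the Consortium for Functional Glycomics database, limited to those with an available protein sequence. Binding is reported as a within-array Z-score averaged across arrays of one protein sequence and across linkers.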
# [2] = molecular target: Fuc(a1-2)Gal(b1-3)[Fuc(a1-4)]GlcNAc
# Summary of the method: as §1
# [3] = molecular target: Fuc(a1-2)Gal(b1-3)[Fuc(a1-4)]GlcNAc(b1-2)Man(a1-3)[Fuc(a1-2)Gal(b1-3)[Fuc(a1-4)]GlcNAc(b1-2)Man(a1-6)]Man(b1-4)GlcNAc(b1-4)GlcNAc
# Summary of the method: as §1
# Fuc(a1-2)Gal(b1-4)Glc6S = molecular target: Fuc(a1-2)Gal(b1-4)Glc6S
# Summary of the method: as §1
# [4] = molecular target: Fuc(a1-2)Gal(b1-4)GlcNAc(b1-3)Gal(b1-4)GlcNAc(b1-3)Gal(b1-4)GlcNAc
# Summary of the method: as §1
# [5] = molecular target: Fuc(a1-2)Gal(b1-4)[Fuc(a1-3)]GlcNAc(b1-3)[Neu5Ac(a2-6)Gal(b1-4)GlcNAc(b1-6)]Gal(b1-4)Glc
# Summary of the method: as §1
# [6] = molecular target: Fuc(a1-2)Gal6S(b1-4)Glc6S
# Summary of the method: as §1
# [7] = molecular target: Fuc(a1-2)[Gal(a1-3)]Gal(b1-3)GlcNAc
# Summary of the method: as §1
# [8] = molecular target: Fuc(a1-2)[Gal(a1-3)]Gal(b1-3)GlcNAc(b1-3)GalNAc
# Summary of the method: as §1
# [9] = molecular target: Fuc(a1-2)[Gal(a1-3)]Gal(b1-4)GlcNAc(b1-2)Man(a1-3)[Fuc(a1-2)[Gal(a1-3)]Gal(b1-4)GlcNAc(b1-2)Man(a1-6)]Man(b1-4)GlcNAc(b1-4)GlcNAc
# Summary of the method: as §1
# [10] = molecular target: Fuc(a1-2)[Gal(a1-3)]Gal(b1-4)GlcNAc(b1-6)GalNAc
# Summary of the method: as §1
# [11] = molecular target: Fuc(a1-2)[GalNAc(a1-3)]Gal(b1-3)GlcNAc
# Summary of the method: as §1
# [12] = molecular target: Fuc(a1-3)[Gal(b1-4)]GlcNAc(b1-4)Gal(b1-4)[Fuc(a1-3)]GlcNAc(b1-4)Gal(b1-4)[Fuc(a1-3)]GlcNAc
# Summary of the method: as §1
# Gal(a1-2)Gal = molecular target: Gal(a1-2)Gal
# Summary of the method: as §1
# Gal(b1-3)GalNAc = molecular target: Gal(b1-3)GalNAc
# Summary of the method: as §1
# Gal(b1-3)GlcNAc = molecular target: Gal(b1-3)GlcNAc
# Summary of the method: as §1
# [13] = molecular target: Gal(b1-3)GlcNAc(b1-3)Gal(b1-4)GlcNAc(b1-6)[Gal(b1-3)GlcNAc(b1-3)]Gal(b1-4)Glc
# Summary of the method: as §1
# [14] = molecular target: Gal(b1-3)GlcNAc(b1-3)Gal(b1-4)[Fuc(a1-3)]GlcNAc(b1-6)[Gal(b1-3)GlcNAc(b1-3)]Gal(b1-4)Glc
# Summary of the method: as §1
# [15] = molecular target: Gal(b1-4)GalNAc(b1-3)[Fuc(a1-2)]Gal(b1-4)GlcNAc
# Summary of the method: as §1
# [16] = molecular target: Gal(b1-4)GlcNAc(b1-2)Man(a1-3)[Gal(b1-4)GlcNAc(b1-2)][GlcNAc(b1-4)]Man(b1-4)GlcNAc(b1-4)GlcNAc
# Summary of the method: as §1
# [17] = molecular target: Gal(b1-4)GlcNAc(b1-2)Man(a1-3)[GlcNAc(b1-2)Man(a1-6)]Man(b1-4)GlcNAc(b1-4)GlcNAc
# Summary of the method: as §1
# [18] = molecular target: Gal(b1-4)GlcNAc(b1-2)Man(a1-6)Man(b1-4)GlcNAc(b1-4)GlcNAc
# Summary of the method: as §1
# [19] = molecular target: Gal(b1-4)GlcNAc(b1-2)Man(a1-6)[GlcNAc(b1-2)Man(a1-3)]Man(b1-4)GlcNAc(b1-4)GlcNAc
# Summary of the method: as §1
# [20] = molecular target: Gal(b1-4)GlcNAc(b1-3)Gal(b1-4)GlcNAc
# Summary of the method: as §1
# [21] = molecular target: Gal(b1-4)GlcNAc(b1-3)Gal(b1-4)GlcNAc(b1-3)Gal(b1-4)GlcNAc
# Summary of the method: as §1
# [22] = molecular target: Gal(b1-4)GlcNAc(b1-3)Gal(b1-4)[Fuc(a1-3)GlcNAc(b1-6)]Gal(b1-4)Glc
# Summary of the method: as §1
# Gal3S(b1-4)GlcNAc6S = molecular target: Gal3S(b1-4)GlcNAc6S
# Summary of the method: as §1
# Gal3S4S(b1-4)GlcNAc = molecular target: Gal3S4S(b1-4)GlcNAc
# Summary of the method: as §1
# Gal6S(b1-4)GlcNAc6S = molecular target: Gal6S(b1-4)GlcNAc6S
# Summary of the method: as §1
# [23] = molecular target: GalNAc(b1-3)Gal(a1-4)Gal(b1-4)GlcNAc(b1-3)Gal(b1-4)Glc
# Summary of the method: as §1
# GalNAc4S6S(b1-4)GlcNAc = molecular target: GalNAc4S6S(b1-4)GlcNAc
# Summary of the method: as §1
# GlcA(b1-3)GlcNAc = molecular target: GlcA(b1-3)GlcNAc
# Summary of the method: as §1
# [24] = molecular target: GlcNAc(b1-3)[GlcNAc(b1-4)][GlcNAc(b1-6)]GlcNAc
# Summary of the method: as §1
# Kdn(a2-3)Gal(b1-3)GalNAc = molecular target: Kdn(a2-3)Gal(b1-3)GalNAc
# Summary of the method: as §1
# Kdn(a2-3)Gal(b1-3)GlcNAc = molecular target: Kdn(a2-3)Gal(b1-3)GlcNAc
# Summary of the method: as §1
# [25] = molecular target: Neu5Ac(a2-3)Gal(b1-3)GalNAc6S
# Summary of the method: as §1
# [26] = molecular target: Neu5Ac(a2-3)Gal(b1-4)GlcNAc(b1-2)Man(a1-3)[Neu5Ac(a2-3)Gal(b1-4)GlcNAc(b1-2)Man(a1-6)]Man(b1-4)GlcNAc(b1-4)[Fuc(a1-6)]GlcNAc
# Summary of the method: as §1
# [27] = molecular target: Neu5Ac(a2-3)Gal(b1-4)GlcNAc(b1-3)Gal(b1-4)[Fuc(a1-3)]GlcNAc
# Summary of the method: as §1
# [28] = molecular target: Neu5Ac(a2-6)Gal(b1-4)GlcNAc(b1-2)Man(a1-3)[Gal(b1-4)GlcNAc(b1-2)Man(a1-6)]Man(b1-4)GlcNAc(b1-4)GlcNAc
# Summary of the method: as §1
# [29] = molecular target: Neu5Ac(a2-6)Gal(b1-4)GlcNAc(b1-2)Man(a1-3)[GlcNAc(b1-2)Man(a1-6)]Man(b1-4)GlcNAc(b1-4)GlcNAc
# Summary of the method: as §1
# [30] = molecular target: Neu5Ac(a2-6)GlcNAc(b1-4)GlcNAc
# Summary of the method: as §1
# [31] = molecular target: Neu5Ac(b2-6)Gal(b1-4)GlcNAc
# Summary of the method: as §1
# Neu5Gc(a2-6)GalNAc = molecular target: Neu5Gc(a2-6)GalNAc
# Summary of the method: as §1
binder,measurement,setting,value
"PRKCE (Homo sapiens), Q02156 (protein) MVVFNGLLKIKICEAVSLKPTAWSLRHAVGPRPQTFLLDPYIALNVDDSRIGQTATKQKTNSPAWHDEFVTDVCNGRKIELAVFHDAPIGYDDFVANCTIQFEELLQNGSRHFEDWIDLEPEGRVYVIIDLSGSSGEAPKDNEERVFRERMRPRKRQGAVRRRVHQVNGHKFMATYLRQPTYCSHCRDFIWGVIGKQGYQCQVCTCVVHKRCHELIITKCAGLKKQETPDQVGSQRFSVNMPHKFGIHNYKVPTFCDHCGSLLWGLLRQGLQCKVCKMNVHRRCETNVAPNCGVDARGIAKVLADLGVTPDKITNSGQRRKKLIAGAESPQPASGSSPSEEDRSKSAPTSPCDQEIKELENNIRKALSFDNRGEEHRAASSPDGQLMSPGENGEVRQGQAKRLGLDEFNFIKVLGKGSFGKVMLAELKGKDEVYAVKVLKKDVILQDDDVDCTMTEKRILALARKHPYLTQLYCCFQTKDRLFFVMEYVNGGDLMFQIQRSRKFDEPRSRFYAAEVTSALMFLHQHGVIYRDLKLDNILLDAEGHCKLADFGMCKEGILNGVTTTTFCGTPDYIAPEILQELEYGPSVDWWALGVLMYEMMAGQPPFEADNEDDLFESILHDDVLYPVWLSKEAVSILKAFMTKNPHKRLGCVASQNGEDAIKQHPFFKEIDWVLLEQKKIKPPFKPRIKTKRDVNNFDQDFTREEPVLTLVDEAIVKQINQEEFKGFSYFGEDLMP",glycan array binding signal (z-score),[1],-0.414
same,glycan array binding signal (z-score),[2],-0.08
same,glycan array binding signal (z-score),[3],3.82
same,glycan array binding signal (z-score),Fuc(a1-2)Gal(b1-4)Glc6S,0.01
same,glycan array binding signal (z-score),[4],-0.376
same,glycan array binding signal (z-score),[5],-0.275
same,glycan array binding signal (z-score),[6],3.89
same,glycan array binding signal (z-score),[7],-0.168
same,glycan array binding signal (z-score),[8],0.498
same,glycan array binding signal (z-score),[9],-0.355
same,glycan array binding signal (z-score),[10],4.32
same,glycan array binding signal (z-score),[11],-0.107
same,glycan array binding signal (z-score),[12],-0.315
same,glycan array binding signal (z-score),Gal(a1-2)Gal,0.035
same,glycan array binding signal (z-score),Gal(b1-3)GalNAc,-0.389
same,glycan array binding signal (z-score),Gal(b1-3)GlcNAc,-0.364
same,glycan array binding signal (z-score),[13],-0.234
same,glycan array binding signal (z-score),[14],-0.277
same,glycan array binding signal (z-score),[15],0.061
same,glycan array binding signal (z-score),[16],-0.146
same,glycan array binding signal (z-score),[17],2.61
same,glycan array binding signal (z-score),[18],-0.31
same,glycan array binding signal (z-score),[19],1.3
same,glycan array binding signal (z-score),[20],-0.365
same,glycan array binding signal (z-score),[21],0.155
same,glycan array binding signal (z-score),[22],-0.176
same,glycan array binding signal (z-score),Gal3S(b1-4)GlcNAc6S,6.34
same,glycan array binding signal (z-score),Gal3S4S(b1-4)GlcNAc,8.77
same,glycan array binding signal (z-score),Gal6S(b1-4)GlcNAc6S,3.2
same,glycan array binding signal (z-score),[23],-0.217
same,glycan array binding signal (z-score),GalNAc4S6S(b1-4)GlcNAc,-0.211
same,glycan array binding signal (z-score),GlcA(b1-3)GlcNAc,-0.247
same,glycan array binding signal (z-score),[24],4.39
same,glycan array binding signal (z-score),Kdn(a2-3)Gal(b1-3)GalNAc,-0.132
same,glycan array binding signal (z-score),Kdn(a2-3)Gal(b1-3)GlcNAc,-0.38
same,glycan array binding signal (z-score),[25],-0.364
same,glycan array binding signal (z-score),[26],-0.386
same,glycan array binding signal (z-score),[27],-0.192
same,glycan array binding signal (z-score),[28],0.571
same,glycan array binding signal (z-score),[29],3.58
same,glycan array binding signal (z-score),[30],-0.318
same,glycan array binding signal (z-score),[31],-0.121
same,glycan array binding signal (z-score),Neu5Gc(a2-6)GalNAc,-0.342
